Compounds with a hit are over-represented: about 2.6% of the library has one in this group of screens.
LGR2 inh: blocks bursicon-induced cAMP signaling via Drosophila LGR2; AID 720647; 380,000 tested, 0.35% active; HEK293 LGR2, CRE-luciferase, bursicon-stimulated, 4 h; inhibition, % at 9.99 µM;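 active = drop in luminescence signal, shown as inhibition above about 50% in the replicate tests, limit read from the data, passing the limit was not always enough; inconclusive = probably only some replicates passing the limit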;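 note: agonist challenge used bursicon conditioned medium at about half maximal strength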
TWEAK Fn14 block: inhibitors of TWEAK-Fn14 interaction signaling; TWEAK-stimulated Fn14 reporter cells, luciferase luminescence, 8 h; inhibition, % at 10 µM; 360,000 tested, 2% active; AID 1159606; in the data active = inhibition above about 50%
EBV LMP1 NFkB: Epstein-Barr LMP1 NF-kappaB reporter inhibition. inhibition, % at 12.5 µM. LMP1-induced NF-kappaB luciferase reporter cells, luminescence. 350,000 tested, 0.69% active; in the data active = inhibition above about 41%; inconclusive = no clear call, values can overlap the other calls;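 note: 0% = neutral control wells and 100% = reference inhibitor control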
EWS-Fli block: EWS/Fli transcriptional activity inhibition; A673 NR0B1-luciferase reporter, viability-normalised; 350,000 tested, 0.67% active; inhibition, % at 12.6 µM; AID 651661;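 active = mean inhibition of at least 50% after viability correction, with every replicate also passing that limit; inconclusive = mean reaches 50% but only one of two replicates passes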;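 note: firefly luciferase signal divided by Alamar Blue viability fluorescence both relative to DMSO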
TROY NFkB inh: TROY signaling inhibition; 360,000 tested, 0.98% active; Q293 LMP1-TROYcd NF-kB luciferase reporter, 4 h; AID 1347056; inhibition, % at 10 µM;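 active = compounds whose plate-normalised and pattern-corrected inhibition of the luciferase reporter signal at the single screening dose is 50% or more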
The depositor's hits bear a star; ? = inconclusive; nt = not tested or not shown.

SMILES	LGR2 inh	TWEAK Fn14 block	EBV LMP1 NFkB	EWS-Fli block	TROY NFkB inh
Oc1c(N=Nc2ccc(F)cc2)ccc2ccccc12	7	54*	-45	4	38
Cc1nc2c(ccc3nc(NC(=O)C(c4ccccc4)c4ccccc4)sc32)s1	-23	75*	3	12	30
COc1ccc(C(C)=O)cc1CSc1nnc(Nc2ccccc2)s1	12	70*	22	nt	40
CCC(=O)N1C[C@@H](C)[C@@H](OC)CN(C)C(=O)c2cc(NC(=O)C3CCCCC3)ccc2OC[C@H]1C	14	nt	nt	-4	nt
CCOc1ccc(N(CC(=O)NC2CC3CCC2C3)S(=O)(=O)c2ccc(C)cc2)cc1 (configuration not stated)	12	-13	6	nt	-1
COc1cccc(NC(=O)c2ccc3c(c2)OCCO3)c1	44	57*	19	?	24
CCCCCCN1CCN(C2CN(Cc3cn(Cc4ccc(Cl)cc4)nn3)S(=O)(=O)C2)CC1 (configuration not stated)	3	21	nt	9	7
OCc1cc(C(O)CNCCCCCCOCCCCc2ccccc2)ccc1O (configuration not stated)	1	-4	55*	18	11
CCN(CC)CCN(C(=O)c1ccc2c(c1)CCCC2)c1nc2ccc(F)cc2s1	1	36	-12	-33	55*
Cc1cc(/C=C2/C(=O)NN(c3ccccc3)C2=O)c(C)n1-c1cccc(O)c1	-31	92*	17	-31	81*
COC(=O)C1=C(C(=O)OC)[C@@H]2N(C)c3ccc(OC)cc3[C@@]23C[C@@H](C(=O)OC)N(C(=O)c2ccc(Br)cc2)C3=N1	1	53*	-1	3	19
Cc1ccc(-c2nc(-c3ccncc3)no2)c(Cl)c1	75*	69*	9	56*	30
CC(=O)N1CC=CC1(CC(C)C)C(=O)NCCN1CCOCC1 (configuration not stated)	-46	83*	8	-31	-49
OC(CNCC(c1ccc(Cl)cc1Cl)c1c[nH]c2ccccc12)c1ccccc1 (configuration not stated)	102*	74*	-37	48	79*
COc1ccc(/C=N/NC(=O)c2ccc(Cn3cc([N+](=O)[O-])cn3)o2)c(OC)c1C	nt	-21	-2	nt	30
COc1ccc(/C=C2/CCC(CN3CCOCC3)C2=O)cc1 (configuration not stated)	-9	66*	86*	57*	-18
Cc1ccccc1-n1nc(C(=O)c2cccs2)cc(-c2nc3ccccc3[nH]2)c1=N	nt	-14	15	nt	-19
CO[C@@H]1CN(C)C(=O)c2ccc(NC(=O)Nc3c(C)noc3C)cc2OC[C@H](C)N(CCC(F)(F)F)C[C@H]1C	3	nt	nt	4	nt
COc1ccc(S(=O)(=O)N(C)C[C@@H]2Oc3ccc(N(C)C)cc3CC(=O)N([C@@H](C)CO)C[C@H]2C)cc1	49	nt	nt	1	nt
O=C(CSc1nnc(-c2ccc(F)cc2)c2ccccc12)Nc1cccc(Cl)c1	8	9	0	1	7
Cc1noc(C)c1S(=O)(=O)Nc1ccc2c(c1)C(=O)N([C@@H](C)CO)C[C@H](C)[C@@H](CN(C)C(=O)Nc1ccc3c(c1)OCO3)OCCCC[C@H](C)O2	8	nt	nt	2	nt
CCNc1nc(NCC)n2c(SCC(=O)Nc3cccc(Cl)c3)nnc2n1	nt	-10	-2	nt	-14
O=C(O)/C=C/C(=O)N1CCN(c2ccccc2F)CC1	-1	11	0	-32	75*
CC(C)NC(=O)Nc1ccc2c(c1)C(=O)N([C@H](C)CO)C[C@@H](C)[C@@H](CN(C)C(=O)Nc1cccc3ccccc13)O2	1	nt	nt	nt	nt
CNC[C@@H]1Oc2ccc(NC(=O)Nc3ccc(F)cc3)cc2C(=O)N([C@@H](C)CO)C[C@@H]1C	-3	nt	nt	1	nt
SMILES	LGR2 inh	TWEAK Fn14 block	EBV LMP1 NFkB	EWS-Fli block	TROY NFkB inh
COc1ccc(NC(=O)N(C)C[C@H]2Oc3ccc(NC(=O)Nc4ccccc4)cc3CC(=O)N([C@H](C)CO)C[C@H]2C)cc1	8	nt	nt	-4	nt
CCCCCOc1ccc(/C=c2\sc3nc(=O)c(-c4ccccc4)nn3c2=O)cc1OC	15	33	-2	4	-35
CC(C)OCCCNC(=O)C1CCC(CNS(=O)(=O)c2ccc(Cl)cc2)CC1 (configuration not stated)	1	4	0	nt	1
O=C(/C=C/c1cccs1)Nc1cccc(NC(=O)/C=C/c2cccs2)n1	43	73*	-11	-4	26
[O-]C(=C(C(=S)Nc1cccc2ccccc12)[n+]1ccccc1)c1ccc2c(c1)OCCO2	nt	103*	-7	nt	79*
CC1(C(=O)OCC(=O)Nc2nc(-c3ccc(F)c(F)c3)cs2)CC1(Cl)Cl (configuration not stated)	19	72*	-3	-20	82*
CCc1nnc(NC(=O)CSc2nnc(-c3ccc(S(=O)(=O)N(CC)CC)cc3)n2CC)s1	-3	83*	-15	nt	-7
COc1cc(Cl)cc(C(c2c(C(=O)O)[nH]c3ccccc23)c2c(C(=O)O)[nH]c3ccccc23)c1O	-10	-4	48*	-4	14
Cc1ccc(S(=O)(=O)Nc2ccc3c(c2)CC(=O)N([C@H](C)CO)C[C@H](C)[C@@H](CN(C)S(=O)(=O)c2ccc(C)cc2)O3)cc1	-1	nt	nt	0	nt
CC(C)NC(=O)Nc1ccc2c(c1)C(=O)N([C@@H](C)CO)C[C@H](C)[C@@H](CN(C)C(=O)c1ccncc1)OCCCC[C@H](C)O2	-12	nt	nt	nt	nt
CCNc1ccccc(C(=O)/C=C/c2ccc3c(c2)OCO3)c1=O	nt	0	1	nt	6
CC(C)(C)C(=O)Nc1ccc(NC(=O)c2ccco2)nc1	98*	104*	81*	88*	85*
C[C@@H]1CN([C@H](C)CO)C(=O)c2cc(NS(C)(=O)=O)ccc2O[C@@H]1CN(C)C(=O)Nc1cccc2ccccc12	3	nt	nt	nt	nt
CCOc1cc(CNc2ccc3c(c2)OCCO3)cc(Br)c1OC	nt	94*	32	nt	85*
COCCn1c(C)cc(C(=O)CSc2nnc3ccccn23)c1C	62*	-13	50*	63*	26
O=C(NCC[C@H]1CC[C@H](NC(=O)c2ccncc2)[C@@H](CO)O1)Nc1ccc(Cl)cc1	-23	nt	nt	-8	nt
Cc1ccc(Sc2cnc3ccccc3n2)cc1	nt	-7	56*	nt	-45
Cc1cc(/C=N/n2cnnc2)c(C)n1-c1ccc(OCc2ccc(Cl)cc2Cl)cc1	nt	61*	31	nt	77*
CCCNC(=O)N1C[C@@H](C)[C@@H](OC)CN(C)C(=O)c2cc(NC(=O)C3CCC3)ccc2OC[C@H]1C	13	nt	nt	-3	nt
S=C(NN=C(c1ccccc1)c1ccccn1)N(Cc1ccccn1)Cc1ccccn1	13	34	63*	7	-4
C[C@@H]1CN([C@H](C)CO)C(=O)c2cc(NS(=O)(=O)c3cccs3)ccc2O[C@@H](C)CCCCO[C@@H]1CN(C)C(=O)C1CCCCC1	-6	nt	nt	-11	nt
Cc1cc(C(=O)CSc2nnc(-c3ccco3)o2)c(C)n1CC1COc2ccccc2O1 (configuration not stated)	nt	85*	4	nt	nt
COc1ccccc1/C=C/C(=O)N1CCCC1	-1	-8	-2	-17	-11
CC(=O)NC[C@@H]1[C@@H](c2ccc(C3=CCCC3)cc2)[C@@H](CO)N1C(=O)C1CC1	-8	nt	nt	nt	nt
c1csc(CNc2ccc3c(c2)OCCO3)c1	51*	63*	3	10	30

Screening results (PubChem)
